The text below walks through data of ChEMBL document CHEMBL3988442, “University of Dundee, Small-Polar-MMV Screening Library” (2021).

For some assays here: Potency and affinity values are given separately.

Common to all, as to parameters: scale not given: direction of the effect not stated beside the values
The target of assay [1] is Protein translocase subunit SecA (Escherichia coli (strain K12)) (UniProt P10408). Nature of the assay: Assay to Identify E. coli SecA ATPase Inhibitors. Conditions: 30 µM. In kind it is functional.
Protein translocase subunit SecA (Escherichia coli (strain K12)), sequence (P10408 whole entry): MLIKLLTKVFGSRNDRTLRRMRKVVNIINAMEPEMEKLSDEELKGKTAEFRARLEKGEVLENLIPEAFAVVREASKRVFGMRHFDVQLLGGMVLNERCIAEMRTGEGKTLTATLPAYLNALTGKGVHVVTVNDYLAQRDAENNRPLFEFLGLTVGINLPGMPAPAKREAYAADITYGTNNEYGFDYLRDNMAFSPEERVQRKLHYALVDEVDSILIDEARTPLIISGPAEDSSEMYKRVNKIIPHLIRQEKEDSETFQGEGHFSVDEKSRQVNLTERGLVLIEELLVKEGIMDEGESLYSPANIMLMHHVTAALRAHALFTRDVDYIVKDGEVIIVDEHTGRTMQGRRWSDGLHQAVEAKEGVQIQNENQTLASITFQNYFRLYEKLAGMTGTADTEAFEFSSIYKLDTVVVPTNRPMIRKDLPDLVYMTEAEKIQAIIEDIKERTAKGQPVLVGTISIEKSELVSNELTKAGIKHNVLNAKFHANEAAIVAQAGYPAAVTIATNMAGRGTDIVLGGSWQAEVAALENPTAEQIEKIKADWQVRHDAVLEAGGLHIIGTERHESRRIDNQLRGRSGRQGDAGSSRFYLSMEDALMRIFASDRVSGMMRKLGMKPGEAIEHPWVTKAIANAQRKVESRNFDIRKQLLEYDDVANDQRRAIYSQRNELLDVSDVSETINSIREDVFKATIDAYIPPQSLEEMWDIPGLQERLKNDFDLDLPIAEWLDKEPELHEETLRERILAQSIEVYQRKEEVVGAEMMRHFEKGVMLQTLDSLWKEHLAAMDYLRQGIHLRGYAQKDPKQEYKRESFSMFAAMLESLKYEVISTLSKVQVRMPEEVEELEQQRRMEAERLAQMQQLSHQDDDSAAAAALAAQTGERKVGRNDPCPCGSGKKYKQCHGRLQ
For assay [2], the target named is T1, Ubiquitin-activating enzyme e1, putative (Leishmania donovani (strain BPK282A1)) (UniProt E9BSI1).
T1 sequence (whole entry): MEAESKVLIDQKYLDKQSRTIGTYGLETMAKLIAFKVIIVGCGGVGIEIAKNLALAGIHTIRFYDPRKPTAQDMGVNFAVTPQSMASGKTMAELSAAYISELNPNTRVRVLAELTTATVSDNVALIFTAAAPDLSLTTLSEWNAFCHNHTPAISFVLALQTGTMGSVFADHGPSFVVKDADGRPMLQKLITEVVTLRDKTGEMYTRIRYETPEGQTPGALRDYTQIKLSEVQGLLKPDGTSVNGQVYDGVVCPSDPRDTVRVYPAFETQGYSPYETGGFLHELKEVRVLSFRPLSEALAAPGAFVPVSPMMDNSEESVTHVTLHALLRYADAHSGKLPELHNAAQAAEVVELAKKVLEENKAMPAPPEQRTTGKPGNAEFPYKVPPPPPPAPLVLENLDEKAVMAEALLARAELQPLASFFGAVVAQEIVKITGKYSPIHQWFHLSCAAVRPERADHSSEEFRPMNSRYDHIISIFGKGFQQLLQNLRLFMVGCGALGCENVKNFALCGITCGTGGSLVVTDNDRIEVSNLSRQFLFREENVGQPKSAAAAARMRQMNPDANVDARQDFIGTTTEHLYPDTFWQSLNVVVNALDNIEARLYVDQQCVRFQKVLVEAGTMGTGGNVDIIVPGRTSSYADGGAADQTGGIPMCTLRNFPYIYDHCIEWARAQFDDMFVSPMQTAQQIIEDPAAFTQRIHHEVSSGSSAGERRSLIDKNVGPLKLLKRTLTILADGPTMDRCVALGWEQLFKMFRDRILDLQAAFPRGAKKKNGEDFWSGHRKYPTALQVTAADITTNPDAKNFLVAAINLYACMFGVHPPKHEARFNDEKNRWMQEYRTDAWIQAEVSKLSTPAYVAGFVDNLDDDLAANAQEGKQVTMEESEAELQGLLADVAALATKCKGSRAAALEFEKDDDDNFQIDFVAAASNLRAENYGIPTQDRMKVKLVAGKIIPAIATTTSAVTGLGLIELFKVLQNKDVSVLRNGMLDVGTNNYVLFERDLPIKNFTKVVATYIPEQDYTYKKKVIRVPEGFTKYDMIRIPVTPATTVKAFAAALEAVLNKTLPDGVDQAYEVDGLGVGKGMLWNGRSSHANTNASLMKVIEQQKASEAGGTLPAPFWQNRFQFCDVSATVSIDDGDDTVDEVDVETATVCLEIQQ
Briefly: Leishmania donovani Ubiquitin Activating Enzyme (LdE1). Format: functional. Conditions: 30 µM.

Assay [3] has as its target AMP-activated protein kinase, AMPK (Homo sapiens) (UniProt P54646+O43741+P54619+Q9UGJ0+Q9Y478+Q13131+Q9UGI9). Nature of the assay: AMP-dependent Kinase enzyme assay. An in vitro enzyme assay that detects ADP turnover that is directly proportional to AMPK activity. This uses naive AMPK that is activated during the assay with MK-8722. In kind it is functional. Conditions: 30 µM.

Assay [4] concerns the target Sialic acid-binding Ig-like lectin 9 (Homo sapiens) (UniProt Q9Y336). Nature of the assay: Hs-Siglec9 ALPHAscreen SOP 20170721. The conditions noted are these: 10 µM. For orientation: Bead proximity is the source of the signal in Alpha formats.
The next assay relates to Trypanosoma cruzi. Nature of the assay: Trypanosoma cruzi phosphomannomutase and mannose-1-phosphate guanylyltransferase assay. Format: functional. The conditions noted are these: 10 µM.
In assay [5] the target is T2, Arginase-2, mitochondrial (Homo sapiens) (UniProt P78540).
T2 sequence (whole entry): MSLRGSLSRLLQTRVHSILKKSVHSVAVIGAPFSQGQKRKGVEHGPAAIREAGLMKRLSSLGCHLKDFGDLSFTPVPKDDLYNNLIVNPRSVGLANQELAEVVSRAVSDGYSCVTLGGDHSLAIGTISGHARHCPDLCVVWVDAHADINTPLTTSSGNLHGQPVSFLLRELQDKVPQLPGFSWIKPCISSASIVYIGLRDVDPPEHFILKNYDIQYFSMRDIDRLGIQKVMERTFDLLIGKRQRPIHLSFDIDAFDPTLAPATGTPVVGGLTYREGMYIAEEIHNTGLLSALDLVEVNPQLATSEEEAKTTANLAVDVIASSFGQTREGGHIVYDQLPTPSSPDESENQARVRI
Briefly: in vitro enzyme assay to detect the production of urea directly proportional to the activity of Arginase II. Note: in the data most compounds retested in dose-response had high values. Format: functional. The conditions noted are these: 33.3 µM.

Assay [6] deals with T3, Proteasome subunit beta (Trypanosoma cruzi) (UniProt O96673).
T3 sequence (whole entry): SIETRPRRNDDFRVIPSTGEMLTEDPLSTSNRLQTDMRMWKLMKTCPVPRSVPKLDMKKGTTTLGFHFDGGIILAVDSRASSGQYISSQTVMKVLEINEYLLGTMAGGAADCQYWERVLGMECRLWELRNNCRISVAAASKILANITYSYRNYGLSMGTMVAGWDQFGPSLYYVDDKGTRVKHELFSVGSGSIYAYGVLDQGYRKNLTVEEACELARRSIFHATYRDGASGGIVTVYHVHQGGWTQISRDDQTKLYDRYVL
Nature of the assay: Trypanosoma cruzi proteasome chymotrypsin-like activity (TcProtChymo) assay. Note: in the data most compounds retested in dose-response had high values. In kind it is functional. Conditions: 9.37 µM.

The species entered for a further assay is Homo sapiens. Briefly: To identify inhibition of the IFN signalling (Jak-Stat) pathway via expression of an eGFP reporter gene under the control of an IFN-stimulated response element (ISRE) containing MxA promoter. In kind it is functional. The conditions noted are these: 30 µM. On the technique in general: Reporter assays use an easily measured gene product as a stand-in for the process of interest.

Assay [7] has as its target T4, Tyrosyl-tRNA synthetase, putative (Trypanosoma cruzi (strain CL Brener)) (UniProt Q4DSP6).
T4 sequence (whole entry): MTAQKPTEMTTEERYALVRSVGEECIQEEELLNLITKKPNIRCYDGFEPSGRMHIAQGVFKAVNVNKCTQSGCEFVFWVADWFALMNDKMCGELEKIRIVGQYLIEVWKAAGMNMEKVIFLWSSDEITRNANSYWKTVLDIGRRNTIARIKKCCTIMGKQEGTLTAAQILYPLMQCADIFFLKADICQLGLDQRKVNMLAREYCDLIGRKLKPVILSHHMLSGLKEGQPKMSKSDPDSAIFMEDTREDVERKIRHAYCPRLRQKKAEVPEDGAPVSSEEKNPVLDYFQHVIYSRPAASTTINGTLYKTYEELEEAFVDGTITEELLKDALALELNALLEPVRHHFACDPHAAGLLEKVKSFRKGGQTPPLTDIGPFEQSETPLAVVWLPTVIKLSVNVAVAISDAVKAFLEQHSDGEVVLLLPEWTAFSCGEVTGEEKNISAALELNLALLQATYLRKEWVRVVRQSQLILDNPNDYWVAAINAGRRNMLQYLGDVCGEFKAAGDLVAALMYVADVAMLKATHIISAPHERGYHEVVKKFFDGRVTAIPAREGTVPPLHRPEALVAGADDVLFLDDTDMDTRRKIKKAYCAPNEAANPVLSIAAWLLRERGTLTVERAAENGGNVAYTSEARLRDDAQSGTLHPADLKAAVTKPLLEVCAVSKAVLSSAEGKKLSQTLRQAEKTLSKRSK
Nature of the assay: Trypanosoma cruzi tyrosyl tRNA synthetase (TcYRS) _High Tyrosine SOP. Note: in the data most compounds retested in dose-response had high values. In kind it is functional. The conditions noted are these: 30 µM.

Assay [8] addresses T4, Tyrosyl-tRNA synthetase, putative (Trypanosoma cruzi (strain CL Brener)). Nature of the assay: Trypanosoma cruzi tyrosyl tRNA synthetase (TcYRS) SOP. In kind it is functional. The conditions noted are these: 30 µM.
The target of assay [9] is Chromo domain-containing protein 1 (Saccharomyces cerevisiae (strain ATCC 204508 / S288c) (Baker's yeast)) (UniProt P32657). Briefly: ScCHD-1 Enzyme Inhibition Assay. Note: in the data most compounds retested in dose-response had high values. Conditions: 30 µM. Format: functional.
Chromo domain-containing protein 1 (Saccharomyces cerevisiae (strain ATCC 204508 / S288c) (Baker's yeast)), sequence (P32657 whole entry, the tested form may be a part): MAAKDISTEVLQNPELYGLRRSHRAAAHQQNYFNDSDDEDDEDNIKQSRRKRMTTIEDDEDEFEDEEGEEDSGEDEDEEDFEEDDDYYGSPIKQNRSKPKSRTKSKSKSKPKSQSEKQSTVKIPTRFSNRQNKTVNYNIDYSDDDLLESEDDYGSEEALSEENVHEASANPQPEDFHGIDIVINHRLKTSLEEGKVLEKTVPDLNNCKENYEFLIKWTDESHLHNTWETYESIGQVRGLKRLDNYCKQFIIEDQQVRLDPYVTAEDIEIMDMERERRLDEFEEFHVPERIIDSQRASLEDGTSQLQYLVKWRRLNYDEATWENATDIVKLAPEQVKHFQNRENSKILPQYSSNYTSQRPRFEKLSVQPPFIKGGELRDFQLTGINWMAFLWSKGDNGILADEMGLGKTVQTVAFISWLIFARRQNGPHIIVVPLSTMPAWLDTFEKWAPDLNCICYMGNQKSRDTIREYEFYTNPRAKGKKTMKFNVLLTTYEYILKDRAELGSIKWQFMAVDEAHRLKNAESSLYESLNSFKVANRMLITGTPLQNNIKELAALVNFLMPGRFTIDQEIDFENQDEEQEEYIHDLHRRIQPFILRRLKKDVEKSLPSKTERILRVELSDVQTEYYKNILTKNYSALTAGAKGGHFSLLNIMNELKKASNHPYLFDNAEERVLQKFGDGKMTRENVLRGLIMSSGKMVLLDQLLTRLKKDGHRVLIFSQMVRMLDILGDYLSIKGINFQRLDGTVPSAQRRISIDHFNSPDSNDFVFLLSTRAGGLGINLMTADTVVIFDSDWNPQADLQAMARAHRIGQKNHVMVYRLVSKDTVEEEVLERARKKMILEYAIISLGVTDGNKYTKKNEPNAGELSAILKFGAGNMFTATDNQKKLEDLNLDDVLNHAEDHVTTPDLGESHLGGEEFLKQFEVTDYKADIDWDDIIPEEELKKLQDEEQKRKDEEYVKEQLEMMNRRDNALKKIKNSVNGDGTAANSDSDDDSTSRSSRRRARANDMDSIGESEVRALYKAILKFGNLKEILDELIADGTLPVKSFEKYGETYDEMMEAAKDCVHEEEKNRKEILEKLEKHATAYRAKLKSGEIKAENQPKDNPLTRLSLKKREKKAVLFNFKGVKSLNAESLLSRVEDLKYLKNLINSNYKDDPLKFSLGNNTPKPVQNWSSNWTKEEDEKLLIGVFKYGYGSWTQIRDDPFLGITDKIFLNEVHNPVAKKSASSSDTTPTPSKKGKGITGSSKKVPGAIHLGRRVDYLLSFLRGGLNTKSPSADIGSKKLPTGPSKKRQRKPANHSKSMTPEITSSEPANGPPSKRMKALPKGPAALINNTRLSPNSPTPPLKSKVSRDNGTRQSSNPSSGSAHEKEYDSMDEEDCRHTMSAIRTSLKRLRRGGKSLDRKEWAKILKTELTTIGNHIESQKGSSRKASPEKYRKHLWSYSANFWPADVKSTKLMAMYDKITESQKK

Sialic acid-binding Ig-like lectin 9 (Homo sapiens), sequence (Q9Y336 whole entry): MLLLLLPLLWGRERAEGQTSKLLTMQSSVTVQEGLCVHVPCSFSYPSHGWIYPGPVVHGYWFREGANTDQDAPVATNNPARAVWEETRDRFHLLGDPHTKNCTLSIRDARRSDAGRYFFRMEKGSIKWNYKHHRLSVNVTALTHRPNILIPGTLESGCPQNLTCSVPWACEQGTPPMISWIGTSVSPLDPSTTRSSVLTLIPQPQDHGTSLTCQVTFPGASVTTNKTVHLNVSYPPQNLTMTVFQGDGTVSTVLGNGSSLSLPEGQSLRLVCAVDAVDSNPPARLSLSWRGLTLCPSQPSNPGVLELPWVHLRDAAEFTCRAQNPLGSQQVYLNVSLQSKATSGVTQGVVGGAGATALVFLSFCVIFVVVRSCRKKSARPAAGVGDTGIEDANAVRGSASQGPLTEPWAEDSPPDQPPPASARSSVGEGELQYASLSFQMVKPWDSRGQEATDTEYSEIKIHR

Consider `OC(COc1ccccc1)CN1CCC(c2ccn[nH]2)CC1` (stereo not given), for which the Percent Effect is -2.35% in [1]; 15.2% in [2]; -5.68% in assay [3]; 0.333% in assay [4]; -4.82% in the assay with Trypanosoma cruzi; 3.04% in [5]. The Percent Effect was 2.05% in [6]; -21.8% in the assay filed under Homo sapiens; 2.46% in assay [7]; 13.9% in [8]; -2.28% in assay [9].
Take `CC(OCC(F)(F)F)C(=O)NCc1ccc(-n2cncn2)nc1` (stereo not given): the Percent Effect was -1.15% in assay [1]; 18.2% in [2]; 0.466% in [3]; -5.68% in [4]; 4.8% with Trypanosoma cruzi; -22.5% in assay [5]. Also, the Percent Effect in [6] was 8.16%; in the assay listed under Homo sapiens it was 21.5%; in [7] it was 7.62%; in assay [8] it was 23.5%; in [9] it was -24%.
For the molecule `O=C(NCc1cncc2c1CCN(Cc1cccc(F)c1)C2)C1CC1`, the Percent Effect in assay [1] is -4.48%; in [2], 0%; in assay [3], 5.3%; in [4] it was 4.67%; with Trypanosoma cruzi, -3.97%; in [5], -5.59%. Further, the Percent Effect in [6] was 7.96%; in the assay filed under Homo sapiens it was 9.89%; in assay [7], -5.21%; in [8], 6.17%; in assay [9], 2.56%.
Regarding `CCOc1cccc(CNC(=O)NCC(O)c2cccc(F)c2)c1` (stereo not given), the Percent Effect in [1] is -5.26%; in assay [2], 16.2%; in assay [3], -2%; in [4], 22.6%; in the assay with Trypanosoma cruzi, 5.75%; in [5], -6.01%. Moreover, the Percent Effect in assay [6] is -1.44%; in the assay listed under Homo sapiens, 29.2%; in assay [7] it was 7.39%; in assay [8] it was 23.5%; in assay [9], -11.2%.
On to `CCn1nc(CC(C)C)cc1C(=O)N1C[C@H](O)[C@@H](N2CCCCC2)C1`, for which the Percent Effect in assay [1] was -3.95%; in assay [2], 16%; in [3], -4.12%; in assay [4], 15.8%; with Trypanosoma cruzi it was 6.33%; in [5], 4.69%. The Percent Effect was 12.6% in [6]; -6.25% in the assay listed under Homo sapiens; 2.73% in assay [7]; 13.6% in assay [8]; -6.08% in assay [9].
On to `O=C(NCC(F)(F)F)C1CSCN1S(=O)(=O)c1ccc(F)cc1` (stereo not given), for which the Percent Effect was -4.1% in assay [1]; 16.5% in assay [2]; 4.27% in assay [3]; -0.453% in [4]; 1.33% in the assay on Trypanosoma cruzi; -4.95% in [5]. Also, the Percent Effect in assay [6] was 16.5%; in the assay filed under Homo sapiens, 7.19%; in assay [7], 13.5%; in assay [8] it was 30.4%; in assay [9], -28%.
For `CCC(CC)NC(=O)Cn1nc(C)nc1-c1ccccc1`, the Percent Effect in [1] is -4.52%; in [2], 16.2%; in assay [3], -5.72%; in assay [4] it was 3.26%; in the assay on Trypanosoma cruzi, -6.32%; in assay [5], -1.2%. Also, the Percent Effect was 3.6% in assay [6]; 21.4% in the assay filed under Homo sapiens; 6.4% in assay [7]; 11.1% in assay [8]; -8.07% in [9].
In the case of `CCn1ncc2c1C(COC)CN(Cc1ccsc1)C2` (stereo not given), the Percent Effect was -3.96% in [1]; 18.9% in assay [2]; -9.13% in assay [3]; 5.54% in [4]; 1.47% in the assay with Trypanosoma cruzi; 1.24% in assay [5]. Also, the Percent Effect in assay [6] was 6.95%; in the assay listed under Homo sapiens it was 5.76%; in [7], 7.53%; in assay [8], 16.1%; in assay [9] it was -11.9%.
For the molecule `Cc1nc(C2CCN(C(=O)c3cccnc3)CC2)c2sccn12`, the Percent Effect was -1.59% in assay [1]; 1.35% in assay [2]; 6.93% in assay [3]; 4.07% in [4]; 3.36% with Trypanosoma cruzi; 3.48% in [5]. In addition, the Percent Effect in assay [6] is 7.8%; in the assay listed under Homo sapiens, -15.3%; in [7] it was 2.15%; in assay [8] it was 6.49%; in assay [9], -6.97%.
On to `Cc1noc(CCCC(=O)NC(C)c2cccnc2)n1` (stereo not given), for which the Percent Effect is 0.699% in [1]; 13.2% in assay [2]; 0.237% in assay [3]; 0.605% in assay [4]; -5.83% in the assay on Trypanosoma cruzi; 5.75% in [5]. Moreover, the Percent Effect was 8.86% in assay [6]; 21.4% in the assay filed under Homo sapiens; 8.33% in [7]; 12.2% in [8]; -6.49% in assay [9].
